Compound activity deposited in PubChem by National Center for Advancing Translational Sciences (NCATS).
Most compounds without a hit are left out; they make up all but 0.92% or so of the library.
TDP1 block: inhibitors of human tyrosyl-DNA phosphodiesterase TDP1; Q9NUW8; recombinant TDP1, AlphaScreen DNA substrate cleavage; Potency, µM (top dose mostly 130 µM), inactives show top-dose activity change, negative = inhibition, hits mostly inhibitors; 350,000 compounds, 0.28% hits; AID 485290; also: nearly all actives have a fitted effect of over 40% in size
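Signal: AlphaScreen proximity between streptavidin donor and anti-FITC acceptor beads on intact substrate. Reaction: Tdp1 1 nM, substrate 15 nM final, 5 min RT after 15 min compound preincubation.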
RECQ1 inh-1: RECQ1 (human) helicase inhibition; P46063; RECQ1 DNA unwinding, red fluorescence kinetic read; Potency, µM (doses to about 57.3 µM), for inactives: top-dose activity, negative = inhibition, actives largely listed as inhibitors; 240,000 compounds, 0.54% hits; AID 2549;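 also: plate controls were vehicle for no effect and no enzyme for full effect; nearly all actives have a fitted effect of over 30% in size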
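50 nM RECQ1T1 preincubated 15 min with compound in Tris pH 8.0 buffer with MgCl2, DTT, Tween-20 and 2.5 ug/ml poly(dI-dC); started with 200 nM TAMRA/BHQ-2 forked duplex and 2 mM ATP. Unwinding read as fluorescence (525/598 nm), two reads 2 h apart.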
BLM inh: Bloom syndrome helicase (human) inhibition; recombinant BLM DNA unwinding, fluorescence dequenching; 350,000 compounds, 0.2% hits; P54132; Potency, µM (highest dose often 56.1 µM), inactives show top-dose activity change, negative = inhibition, usual class: inhibitors;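 also: plate controls were vehicle for no effect and no enzyme for full effect; nearly all actives have a fitted effect of over 35% in size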
FEN1 inhibitor: inhibitors of human flap endonuclease 1; P39748; Recombinant FEN1 flap cleavage, fluorescence, 15 min; Potency, µM (doses to about 114 µM), for inactives: top-dose activity change, negative = inhibition, actives largely listed as inhibitors; 390,000 compounds, 0.35% hits; also: nearly all actives have a fitted effect of over 65% in size
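Potency values derive from four-parameter Hill fits of normalized qHTS data. The reaction used 10 nM FEN1 preincubated 15 min at room temperature with compound, then 50 nM DNA substrate, read at 0 and 15 min.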
APEX1 inh: APE1 (human) endonuclease inhibition | recombinant APE1, TAMRA/BHQ-2 abasic DNA cleavage fluorescence | Potency, µM (doses to about 65.8 µM), inactives show top-dose activity change, negative = inhibition, most hits filed as inhibitors | 350,000 compounds, 0.35% hits | P27695;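 also: plate controls were vehicle for no effect and reference inhibitor for full effect; nearly all actives have a fitted effect of over 55% in size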
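Substrate: short duplex with […] THF abasic site, 5'-TAMRA and 3'-BHQ-2, 50 nM final. APE1 at 0.75 nM, preincubated 15 min RT with compound. Fluorescence increase from first to third read measured activity.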
RECQ1 inh conf: confirmation of human RECQ1 helicase inhibitors. shares compounds with RECQ1 inh-1. RECQ1 helicase DNA unwinding, fluorescence. Potency, µM (doses to about 229 µM), for the others: top-dose activity change, negative = inhibition, most hits filed as inhibitors. 610 compounds, 28% hits; also: nearly all actives have a fitted effect of over 45% in size
RECQ1 ADP FP: counter-screen for RECQ1 inhibitors: ADP displacement; shares compounds with RECQ1 inh-1; ADP fluorescence polarization displacement counterscreen; Potency, µM (top dose mostly 228 µM), for the others: at the highest dose activity change, negative = inhibition, most hits filed as inhibitors; 530 compounds, 27% hits; AID 2711; also: nearly all actives have a fitted effect of over 45% in size
RECQ1 inh-2: RECQ1 helicase inhibition confirmed, round 2; Potency, µM (highest dose often 119 µM), without a hit: at the highest dose activity, negative = inhibition, hits mostly inhibitors; recombinant RECQ1 DNA unwinding, red fluorescence; 1,100 compounds, 15% hits; shares compounds with RECQ1 inh-1; also: nearly all actives have a fitted effect of over 50% in size
Numbers without * were called inactive; [ ] = dose if it differs, or a comment. Calls follow the shape of the dose curve; as a rule, active = well fitted curve in the direction sought with a large enough effect; inconclusive = small, poorly fitted or top-dose-only effect, or another doubt; inactive = no such curve, though single readings can be large; an effect the other way counts as inactive or inconclusive. Unless noted, % is scaled to controls: 0 for no effect and ±100 for the full control effect; potency is read from the fitted curve at half-maximal effect.

COc1ccc2nc(NC(=O)C3CCCN(S(=O)(=O)c4cccc5nsnc45)C3)sc2c1 (configuration not stated) was read as TDP1 block 7.9%, RECQ1 inh-1 -20.9%, BLM inh -7.2%, FEN1 inhibitor -1.3%, APEX1 inh -7.9%, RECQ1 inh conf -10.5% and RECQ1 ADP FP 24.1%.
For COc1cc(/C=C(/C#N)c2nc3ccccc3[nH]2)ccc1OCc1ccc(C(=O)O)o1 the results were TDP1 block -3.8%, RECQ1 inh-1 -1.3%, BLM inh -0.2%, FEN1 inhibitor inconclusive and APEX1 inh -4.4%.
Screening CC(C)(C)c1cccc(C2(O)C(=O)c3ccccc3C2=O)c1O returned TDP1 block 0.0%, RECQ1 inh-1 inactive, BLM inh -4.2%, FEN1 inhibitor -18.2% and APEX1 inh -7.8%.
Cc1ccc(S(=O)(=O)Nc2ccc(O)c(Sc3ncn[nH]3)c2)cc1 was read as TDP1 block -2.5%, RECQ1 inh-1 23.4%, BLM inh -5.1%, FEN1 inhibitor -9.3% and APEX1 inh -4.2%.
`COc1cc(NC(=O)c2ccccc2)c(OC)cc1NC(=O)Cc1ccc(Br)cc1` gave BLM inh -5.8%, FEN1 inhibitor -6.3% and APEX1 inh 20.8%.
For c1coc(-c2nnc3sc(Cc4cccs4)nn23)c1 the results were RECQ1 inh-1 inconclusive, BLM inh -26.9%, FEN1 inhibitor 56.2µM*, APEX1 inh 25.1µM* and RECQ1 inh-2 inconclusive.
For Cc1ccc(-c2onc(C)c2C)cc1S(=O)(=O)N1CCC(C)CC1 the results were TDP1 block -7.9%, BLM inh -12.7% and FEN1 inhibitor -19.4%.
`CCCc1cc(=O)oc2cc(C)c(CN3CCCC3)c(O)c12` gave RECQ1 inh-1 12.6µM*, BLM inh 25.1µM*, FEN1 inhibitor 50.1µM*, APEX1 inh inconclusive and RECQ1 inh-2 inconclusive.
Screening O=C(O)c1ccc2nc(-c3ccccc3)c(-c3ccccc3)nc2c1 returned TDP1 block 4.9%, RECQ1 inh-1 -7.5%, BLM inh 5.3%, FEN1 inhibitor 13.0% and APEX1 inh 4.6%.
`CC(C)(C)c1ccc(C(=O)NCC(=O)OC(C(=O)Nc2cc(C(F)(F)F)ccc2Cl)c2ccccc2)cc1` (configuration not stated) gave TDP1 block 0.4%.
`Cc1ccc(-c2nn(C)c(=O)c3ccccc23)cc1S(=O)(=O)NCCN1CCOCC1` gave TDP1 block 8.0%, RECQ1 inh-1 -5.1%, BLM inh 2.1%, FEN1 inhibitor 11.6% and APEX1 inh 0.5%.
Screening Cc1nc2cnc(N3CCOCC3)nc2n(Cc2ccc(F)cc2)c1=O returned RECQ1 inh-1 0.631µM*, BLM inh -8.6%, APEX1 inh -8.5% and RECQ1 inh-2 -11.5%.
Screening COc1ccc(-c2nc3cnc(N4CCNCC4)nc3n(Cc3cccc(OC)c3)c2=O)cc1 returned RECQ1 inh-1 inconclusive, BLM inh inconclusive, APEX1 inh inconclusive and RECQ1 inh-2 inconclusive.
For COc1ccc(-c2coc3cc(O)ccc3c2=O)cc1 the results were TDP1 block 11.1%[56.1 µM], RECQ1 inh-1 0.4%, BLM inh -0.3%, FEN1 inhibitor 17.5% and APEX1 inh -3.9%.
Screening CC(C(=O)NCc1ccccc1Cl)n1ccc2cc(S(=O)(=O)N3CCCCC3)ccc21 (configuration not stated) returned TDP1 block 5.6%, BLM inh -4.7% and FEN1 inhibitor 17.9%.
Screening O=S(=O)(c1ccc2c(c1)OCCO2)N1CCN(S(=O)(=O)c2ccc3nc(Cl)c(Cl)nc3c2)CC1 returned TDP1 block -14.3%.
CCNc1nc(C#N)nc2c1ncn2-c1cccc(Cl)c1 was read as TDP1 block -1.0%.
`CCN1CCN(c2cc(N3CCN(C(=O)c4ccco4)CC3)c3c4c(onc24)-c2ccccc2C3=O)CC1` gave TDP1 block 8.9%, BLM inh -25.3%, FEN1 inhibitor inconclusive and APEX1 inh -22.7%.
`Cc1ccccc1NC(=O)CSc1nc(N)c2c3c(sc2n1)CSC(C)(C)C3` gave TDP1 block 2.7%, RECQ1 inh-1 22.4µM*, BLM inh -5.7%, FEN1 inhibitor -2.0%, APEX1 inh -1.7% and RECQ1 inh-2 -18.4%.
Screening Cc1cccc(C(=O)n2nc(-c3cccnc3)nc2NCc2ccccc2)c1 returned TDP1 block 1.2%, BLM inh -2.2% and FEN1 inhibitor 1.3%.
`CCCCNC(=O)COC(=O)c1c2c(nc3ccccc13)/C(=C/c1cccs1)CC2` gave TDP1 block 2.2%, RECQ1 inh-1 5.0%, BLM inh -19.9%, FEN1 inhibitor 2.3% and APEX1 inh 10.2%.
Cc1ccc(CNC(=O)CNC(=O)c2ccco2)cc1 was read as BLM inh -3.7%, FEN1 inhibitor -1.4% and APEX1 inh 3.2%.
Screening Cc1ccc(/C=C2/SC(=O)NC2=S)o1 returned TDP1 block inconclusive, RECQ1 inh-1 17.8µM*, BLM inh -11.9%, FEN1 inhibitor 39.8µM*, APEX1 inh 12.6µM*, RECQ1 inh conf 13.2%[114 µM], RECQ1 ADP FP 35.5µM* and RECQ1 inh-2 inconclusive.
`COc1ccccc1-n1c(SCC(=O)Nc2ccccc2C)nc(O)cc1=O` gave TDP1 block -7.3%, RECQ1 inh-1 10µM*, BLM inh -16.2%, FEN1 inhibitor 8.4%, APEX1 inh 1.6%, RECQ1 inh conf 11.4%[114 µM], RECQ1 ADP FP 12.1%[91.9 µM] and RECQ1 inh-2 -7.0%.
`COc1cccc(C2c3c(ncn(-c4ccc(C(C)(C)C)cc4)c3=N)Oc3ccc4ccccc4c32)c1` (configuration not stated) gave TDP1 block 4.2%.
